Measurements: PubChem BioAssay (Tox21)
Values without a mark were called inactive. Records with an inconclusive call do not appear. A call without a number means that no potency is given here. Active and inactive are the calls of the source. Unless noted, the call rests on the fitted dose curve; in most records, active means well fitted curve in the direction sought with a large enough effect in the repeat runs; inconclusive means weak or mixed curves; inactive means no such curve, though single readings can be large; an effect the other way counts as inactive or inconclusive.

Columns and labels:
[1] = qHTS assay to identify small molecule agonists of the estrogen receptor alpha (ER-alpha) signaling pathway in the presence of an antagonist - cell viability counter screen (AID 1259386);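 further: cells exposed to compounds for 22 h at 37 °C before the viability read; nearly all actives have a fitted effect of over 30% in size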; further: potency means the concentration at half of the fitted maximal effect
Outline: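 VM7Luc4E2 cells (endogenous full-length ER-alpha, 4×ERE-luciferase) were held 5 days in phenol red-free medium with 10% charcoal-stripped FBS, plated, then given 10.0nM ICI-182,780 and compounds at 15 concentrations for 22hr at 37C; viability read by CellTiter-Fluor fluorescence.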

[2] = target: Progesterone receptor (Homo sapiens) (UniProt P06401); assay: qHTS assay to identify small molecule agonists of the progesterone receptor (PR) signaling pathway (AID 1346784; calls by dose curve; further: nearly all actives have a fitted effect of over 30% in size)
Outline: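 Agonist mode, quantitative HTS format in a HEK 293T line expressing a UAS-controlled beta-lactamase reporter; 16 hr compound exposure at 37C in 2% charcoal-stripped FBS, then LiveBLAzer B/G FRET fluorescence.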

[3] = target: Progesterone receptor (Homo sapiens) (UniProt P06401); assay: qHTS assay to identify small molecule antagonists of the progesterone receptor (PR) signaling pathway (AID 1346795; active means well fitted inhibition curve with a large enough effect in the signal ratio in the repeat runs, not every such curve was filed as active; the % refers to the signal ratio; further: potency means the concentration at half of the fitted maximal effect)
Outline: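 HEK293T PR-UAS-bla reporter cells in charcoal-stripped serum (2%) received compound after a 6 hr settling period, followed by R5020 agonist at 1 nM final; 16 hr incubation preceded the FRET substrate step and fluorescence measurement.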

[4] = qHTS assay to identify small molecule antagonists of the progesterone receptor (PR) signaling pathway - cell viability counter screen (AID 1346798); further: series mostly up to about 92 µM; nearly all actives have a fitted effect of over 50% in size
Outline: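 Same-well multiplex: after 16 hr at 37C with compound and R5020 stimulation, HEK293T cells carrying a UAS-bla reporter received LiveBLAzer substrate (2 hr RT), then CellTiter-Glo (30 min RT) for luminescent viability.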

[5] = qHTS assay to identify small molecule agonists of the progesterone receptor (PR) signaling pathway - cell viability counter screen (AID 1346799; calls by dose curve; further: nearly all actives have a fitted effect of over 45% in size)
Outline: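 Counter screen for cytotoxicity: compound-treated PR-UAS-bla HEK293T cells (16 hr, 37C, 5% CO2) were assayed with CellTiter-Glo, luminescence measured after 30 min at room temperature.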

[6] = qHTS assay to identify small molecule antagonists of the TGF-beta/Smad signaling pathway - cell viability counter screen (AID 1346824); further: nearly all actives have a fitted effect of over 50% in size
Outline: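 SBE-bla HEK 293T cells, incubated overnight, then compound plus 0.25 ng/mL TGF-beta1 (stock added) for 5 hr at 37 C. Viability was read in the same wells by CellTiter-Glo luminescence after 30 min at room temperature.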

[7] = qHTS assay to identify small molecule agonists of the TGF-beta/Smad signaling pathway - cell viability counter screen (AID 1346829); further: top concentration of the series differs between compounds; nearly all actives have a fitted effect of over 45% in size
Outline: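 After overnight seating at 37 C and 5% CO2, reporter cells got compounds for 5 hr and FRET substrate for 2 hr; cell viability then came from CellTiter-Glo luminescence.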

[8] = qHTS assay to identify small molecule agonists of the TGF-beta/Smad signaling pathway (AID 1346859; active means well fitted activation curve with a large enough effect in the signal ratio in the repeat runs, not every such curve was filed as active; the % refers to the signal ratio; further: series mostly up to about 77 µM)
Outline: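 Smad-responsive beta-lactamase reporter cells (HEK 293T) received compounds from DMSO stocks after overnight attachment, were incubated 5 hr, then treated 2 hr with FRET substrate before dual-emission fluorescence measurement (405 nm excitation).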

[9] = target: Thyrotropin-releasing hormone receptor (Homo sapiens) (UniProt P34981); assay: qHTS assay to identify small molecule antagonists of the thyrotropin-releasing hormone receptor (TRHR) signaling pathway (AID 1346877; active means well fitted inhibition curve with a large enough effect in the repeat runs, not every such curve was filed as active; further: series mostly up to about 51 µM)
Outline: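 TRHR-expressing HEK293 cells were seeded, cultured 18 h at 37 °C, then loaded with calcium dye for 2 h. Compounds were pre-incubated 5 min at room temperature before 1 nM TRH (final) was added, and kinetic fluorescence was recorded for 3 min.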

[10] = target: Thyrotropin-releasing hormone receptor (Homo sapiens) (UniProt P34981); assay: qHTS assay to identify small molecule agonists of the thyrotropin-releasing hormone receptor (TRHR) signaling pathway (AID 1346891; calls by dose curve; further: series mostly up to about 58 µM)
Outline: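 Agonist-mode calcium mobilisation screen: TRHR-transfected HEK293 cells cultured overnight (18 h), dye-loaded for 2 h at 37 °C, exposed to compounds, and monitored by fluorescence for 3 min.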

[11] = Human pregnane X receptor (PXR) small molecule agonists, qHTS cell viability counter screen (AID 1346977); further: nearly all actives have a fitted effect of over 50% in size; further: potency means the concentration at half of the fitted maximal effect
Outline: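 Measures live-cell protease fluorescence (CellTiter-Fluor) in PXR-Luc HepG2 cells treated 24hr with compounds at 37C. Cells had 5hr to attach before pin transfer of DMSO solutions.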

[12] = Caspase-3/7 induction in CHO-K1 cells by small molecules, qHTS cell viability counter screen (AID 1346979); further: nearly all actives have a fitted effect of over 35% in size; further: potency means the concentration at half of the fitted maximal effect
Outline: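 In the same wells as the caspase read, viability of compound-treated wild-type CHO-K1 cells was assessed using CellTiter-Fluor, added after 16hr at 37C and measured by fluorescence following 1hr further incubation.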

[13] = Caspase-3/7 induction in CHO-K1 cells by small molecules, qHTS assay (AID 1346980); further: nearly all actives have a fitted effect of over 15% in size
Outline: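 Wild-type CHO-K1 cells exposed to compounds for 17hr at 37 C, 5% CO2. Caspase-3/7 activity then measured by Caspase-Glo 3/7 luminescence after 30min at room temperature.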

[14] = Caspase-3/7 induction in HepG2 cells by small molecules, qHTS cell viability counter screen (AID 1346981); further: nearly all actives have a fitted effect of over 30% in size; further: potency means the concentration at half of the fitted maximal effect
Outline: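 Wild-type HepG2 cells (2,000/well) were allowed to settle for 5 hr at 37 C, 5% CO2, then dosed with compounds in DMSO by pin transfer. After 16 hr at 37 C, CellTiter-Fluor was added and fluorescence read 1 hr later.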

[15] = target: Nuclear receptor subfamily 1 group I member 2 (Homo sapiens) (UniProt O75469); assay: Human pregnane X receptor (PXR) small molecule agonists, qHTS assay (AID 1346982); further: nearly all actives have a fitted effect of over 35% in size; further: potency means the concentration at half of the fitted maximal effect
Outline: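 PXR-Luc HepG2 cells (CYP3A4 promoter-driven luciferase) were seeded in medium with 5% charcoal-stripped FBS, left 5 hr at 37 C, then exposed to compounds in DMSO for 24 hr. Luminescence was read after ONE-Glo addition.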

[16] = target: Cytochrome P450 2D6 (Homo sapiens) (UniProt P10635); assay: Cytochrome P450 Family 2 Subfamily D Member 6 (CYP2D6) small molecule antagonists: luciferase reporter qHTS assay (AID 1671196); further: nearly all actives have a fitted effect of over 50% in size; further: potency means the concentration at half of the fitted maximal effect
Outline: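 CYP2D6 enzyme–substrate mix was held with compound for 10 min at room temperature, then NADPH regeneration solution was added and the reaction ran 1 h at room temperature. Luciferin product was detected by luminescence after 20 min with detection reagent.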

[17] = Caspase-3/7 induction in HepG2 cells by small molecules, qHTS assay (AID 1346978); further: nearly all actives have a fitted effect of over 15% in size
Outline: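 Wild-type HepG2 cells, 2,000/well, settled 5 hr at 37 C and 5% CO2, then compound-treated for 17 hr; caspase-3/7 activity read by luminescent Caspase-Glo 3/7 after 30 min at room temperature.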

[18] = target: Nuclear receptor subfamily 1 group I member 2 (Homo sapiens) (UniProt O75469); assay: CYP3A4 induction through human pregnane X receptor (PXR) by small molecules, qHTS assay (AID 1346984); further: nearly all actives have a fitted effect of over 40% in size
Outline: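 DPX-2 cells (HepG2 co-transfected with PXR and CYP3A4 promoter-luciferase) treated with compounds 24 h at 37C; luciferin-IPA CYP3A4 substrate 3uM final added for 3 h, then One-Glo; luminescence read. qHTS format.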

[19] = target: Nuclear receptor subfamily 1 group I member 2 (Homo sapiens) (UniProt O75469); assay: Human pregnane X receptor (PXR) activation by small molecules, qHTS assay (AID 1346985); further: nearly all actives have a fitted effect of over 40% in size
Outline: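 DPX-2 cells (HepG2 co-transfected with a PXR response element and a CYP3A4-promoter luciferase construct) were seeded at 2,000 per well, rested 5 hr at 37C, then exposed to DMSO-dissolved compounds for 24 hr. Activation was read as luciferase luminescence.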

[20] = target: Nuclear receptor subfamily 1 group I member 2 (Rattus norvegicus) (UniProt Q9R1A7); assay: Rat pregnane X receptor (rPXR) activation by small molecules, qHTS assay (AID 1346983); conditions: rPXR luciferase reporter cells, One-Glo luminescence, 24 h; stronger effect = higher value; further: nearly all actives have a fitted effect of over 20% in size
Outline: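 Cell-based rPXR activation assay: rPXR cells, 2,000 per well, rested 5hr at 37 C, then exposed to compounds in DMSO for 24 hr at 37 C. Luciferase activity read by One-Glo luminescence after 30 min at room temperature.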

Chain of Progesterone receptor (Homo sapiens) (P06401 whole entry, looked up): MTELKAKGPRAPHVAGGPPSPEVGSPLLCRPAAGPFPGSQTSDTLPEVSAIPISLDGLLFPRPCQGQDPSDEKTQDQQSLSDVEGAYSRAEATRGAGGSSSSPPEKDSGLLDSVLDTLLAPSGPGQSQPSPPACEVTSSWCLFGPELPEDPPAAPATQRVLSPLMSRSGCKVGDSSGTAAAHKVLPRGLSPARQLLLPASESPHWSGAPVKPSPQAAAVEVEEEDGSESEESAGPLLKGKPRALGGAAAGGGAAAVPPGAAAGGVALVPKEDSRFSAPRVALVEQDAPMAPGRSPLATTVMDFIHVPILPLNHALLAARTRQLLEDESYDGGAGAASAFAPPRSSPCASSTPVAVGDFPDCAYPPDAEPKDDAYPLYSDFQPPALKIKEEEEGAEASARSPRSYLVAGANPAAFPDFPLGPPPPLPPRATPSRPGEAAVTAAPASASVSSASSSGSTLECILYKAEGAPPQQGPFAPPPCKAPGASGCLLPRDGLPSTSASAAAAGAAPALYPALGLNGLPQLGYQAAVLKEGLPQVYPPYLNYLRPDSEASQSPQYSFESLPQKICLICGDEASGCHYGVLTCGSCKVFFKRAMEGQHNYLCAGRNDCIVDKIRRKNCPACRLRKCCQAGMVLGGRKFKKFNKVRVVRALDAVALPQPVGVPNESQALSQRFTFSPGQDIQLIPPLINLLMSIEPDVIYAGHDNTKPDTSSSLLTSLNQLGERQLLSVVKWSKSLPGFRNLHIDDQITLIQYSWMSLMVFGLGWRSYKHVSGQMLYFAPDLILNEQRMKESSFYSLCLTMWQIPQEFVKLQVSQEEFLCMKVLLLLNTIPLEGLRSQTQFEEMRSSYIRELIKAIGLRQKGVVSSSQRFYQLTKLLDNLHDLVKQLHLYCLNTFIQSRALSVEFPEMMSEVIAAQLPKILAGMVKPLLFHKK
Chain of Nuclear receptor subfamily 1 group I member 2 (Homo sapiens) (O75469 whole entry, looked up): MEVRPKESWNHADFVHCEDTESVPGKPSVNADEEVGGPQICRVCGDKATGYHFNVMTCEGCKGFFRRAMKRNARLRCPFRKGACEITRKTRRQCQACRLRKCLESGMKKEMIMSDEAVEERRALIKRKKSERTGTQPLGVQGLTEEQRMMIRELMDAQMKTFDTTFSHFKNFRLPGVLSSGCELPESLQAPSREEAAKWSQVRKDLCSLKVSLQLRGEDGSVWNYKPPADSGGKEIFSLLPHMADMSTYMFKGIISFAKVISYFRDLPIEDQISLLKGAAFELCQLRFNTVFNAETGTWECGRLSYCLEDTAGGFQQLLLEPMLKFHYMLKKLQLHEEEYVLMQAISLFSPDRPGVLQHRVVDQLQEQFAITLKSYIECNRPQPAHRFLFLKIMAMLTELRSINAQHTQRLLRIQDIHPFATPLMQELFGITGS
Chain of Cytochrome P450 2D6 (Homo sapiens) (P10635 whole entry, looked up): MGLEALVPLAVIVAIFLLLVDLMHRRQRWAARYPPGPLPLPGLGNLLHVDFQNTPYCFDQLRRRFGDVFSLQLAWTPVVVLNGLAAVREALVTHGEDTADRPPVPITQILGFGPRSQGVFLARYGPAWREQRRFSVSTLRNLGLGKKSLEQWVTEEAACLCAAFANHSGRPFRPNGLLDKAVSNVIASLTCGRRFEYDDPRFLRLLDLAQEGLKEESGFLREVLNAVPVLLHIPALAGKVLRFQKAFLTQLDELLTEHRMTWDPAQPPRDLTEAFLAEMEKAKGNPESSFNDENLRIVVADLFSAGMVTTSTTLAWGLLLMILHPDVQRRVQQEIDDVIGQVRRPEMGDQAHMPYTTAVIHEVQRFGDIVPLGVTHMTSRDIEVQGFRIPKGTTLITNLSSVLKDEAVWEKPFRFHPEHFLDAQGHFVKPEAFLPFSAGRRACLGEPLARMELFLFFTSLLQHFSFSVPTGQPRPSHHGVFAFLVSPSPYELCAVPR
Chain of Thyrotropin-releasing hormone receptor (Homo sapiens) (P34981 whole entry, looked up): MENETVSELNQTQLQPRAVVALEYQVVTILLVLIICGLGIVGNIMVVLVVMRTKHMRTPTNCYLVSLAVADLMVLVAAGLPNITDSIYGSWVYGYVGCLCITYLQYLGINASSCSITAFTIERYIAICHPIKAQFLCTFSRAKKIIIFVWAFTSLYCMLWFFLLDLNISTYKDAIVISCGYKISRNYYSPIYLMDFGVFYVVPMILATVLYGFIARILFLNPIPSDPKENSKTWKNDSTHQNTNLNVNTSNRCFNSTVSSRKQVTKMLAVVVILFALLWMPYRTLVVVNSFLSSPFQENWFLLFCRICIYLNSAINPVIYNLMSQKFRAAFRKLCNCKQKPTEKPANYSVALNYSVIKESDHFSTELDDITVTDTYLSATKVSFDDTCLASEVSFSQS
Chain of Nuclear receptor subfamily 1 group I member 2 (Rattus norvegicus) (Q9R1A7 whole entry, looked up): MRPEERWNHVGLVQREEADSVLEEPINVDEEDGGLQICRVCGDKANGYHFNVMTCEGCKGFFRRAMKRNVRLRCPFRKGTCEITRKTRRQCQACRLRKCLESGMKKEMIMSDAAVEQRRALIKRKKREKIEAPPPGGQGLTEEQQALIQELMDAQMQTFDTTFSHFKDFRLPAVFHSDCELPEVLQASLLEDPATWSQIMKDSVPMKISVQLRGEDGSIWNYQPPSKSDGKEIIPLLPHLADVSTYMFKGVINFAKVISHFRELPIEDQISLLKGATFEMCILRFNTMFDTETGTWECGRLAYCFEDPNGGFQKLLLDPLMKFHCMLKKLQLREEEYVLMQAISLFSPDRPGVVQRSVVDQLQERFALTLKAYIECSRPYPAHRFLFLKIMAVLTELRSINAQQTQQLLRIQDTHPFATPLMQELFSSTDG

SMILES	Potency [1]	Potency [2]	Potency [3]	Potency [4]	Potency [5]	Potency [6]	Potency [7]	Potency [8]	Potency [9]	outcome [10]	Potency [11]	Potency [12]	Potency [13]	Potency [14]	Potency [15]	Potency [16]	Potency [17]	Potency [18]	Potency [19]	max activation [20] [%]
Cc1ccc(C)cc1	inactive	inactive	inactive	inactive	inactive	inactive	inactive	inactive	inactive	inactive	inactive	inactive	inactive	inactive	inactive	inactive	–	–	–	–
O=C(O)c1cc(=O)c2ccccc2o1	inactive	inactive	inactive	inactive	inactive	inactive	inactive	inactive	inactive	inactive	–	inactive	inactive	inactive	inactive	inactive	inactive	inactive	inactive	–
CNc1ccc([N+](=O)[O-])cc1	34.4 µM (active)	inactive	54.6 µM (active)	inactive	inactive	inactive	inactive	inactive	inactive	–	43.4 µM (active)	48.7 µM (active)	inactive	30.7 µM (active)	54.6 µM (active)	–	inactive	–	–	–
COC(=O)c1ccccc1OC	inactive	inactive	inactive	inactive	inactive	inactive	inactive	inactive	inactive	–	inactive	inactive	inactive	inactive	inactive	–	inactive	–	–	–
CCOC(=O)NNc1ccc(N(CC)CC(C)O)nn1 (stereo not drawn)	inactive	inactive	inactive	inactive	inactive	inactive	inactive	inactive	inactive	inactive	inactive	inactive	inactive	inactive	inactive	inactive	inactive	–	–	–
Cc1ccc(-c2ccccc2)cc1	inactive	inactive	inactive	inactive	inactive	inactive	inactive	inactive	inactive	inactive	inactive	inactive	inactive	inactive	inactive	inactive	inactive	–	–	–
CC(CO)Oc1ccccc1 (stereo not drawn)	inactive	inactive	inactive	inactive	inactive	inactive	inactive	inactive	inactive	inactive	inactive	inactive	inactive	inactive	inactive	–	inactive	–	–	–
CCCC(=O)OC(C)(C)Cc1ccccc1	inactive	inactive	inactive	inactive	inactive	inactive	inactive	inactive	inactive	inactive	–	inactive	inactive	inactive	–	–	inactive	–	–	–
CC(=O)CC(=O)Nc1ccc(S(=O)(=O)O)cc1	inactive	inactive	inactive	inactive	inactive	inactive	inactive	inactive	inactive	inactive	inactive	inactive	inactive	inactive	–	inactive	inactive	–	–	–
O=c1[nH]c(=O)n([C@H]2C[C@H](O)[C@@H](CO)O2)cc1F	inactive	inactive	inactive	inactive	inactive	inactive	inactive	inactive	inactive	inactive	inactive	inactive	inactive	inactive	–	–	inactive	inactive	–	-2.43
CCCCOC(=O)CO	inactive	inactive	inactive	inactive	inactive	inactive	inactive	inactive	inactive	inactive	inactive	inactive	inactive	inactive	inactive	inactive	inactive	–	–	–
CC1(C)CCC[C@]2(C)[C@H]3CCO[C@]3(C)CC[C@@H]12	inactive	inactive	inactive	inactive	inactive	inactive	inactive	inactive	inactive	inactive	–	inactive	inactive	inactive	inactive	inactive	inactive	–	–	–
Sc1nc2ccccc2s1	inactive	inactive	inactive	inactive	inactive	inactive	inactive	inactive	inactive	inactive	–	–	–	inactive	54.5 µM (active)	–	inactive	–	–	–
C=Cc1ccccc1C=C	inactive	inactive	inactive	inactive	inactive	inactive	inactive	inactive	inactive	inactive	inactive	inactive	inactive	inactive	109 µM (active)	79.4 µM (active)	inactive	–	–	–
CCc1cccc(CC)c1NC(=O)CN(CC(=O)O)CC(=O)O	inactive	inactive	inactive	inactive	inactive	inactive	inactive	inactive	inactive	inactive	inactive	inactive	inactive	inactive	inactive	inactive	inactive	inactive	inactive	–
NC(=O)c1cccc([N+](=O)[O-])c1	inactive	inactive	inactive	inactive	inactive	inactive	inactive	inactive	inactive	–	inactive	inactive	inactive	inactive	inactive	–	inactive	–	–	–
